Bioassay records (PubChem BioAssay)
JMJD2E inh = qHTS Assay for Inhibitors of Human Jumonji Domain Containing 2E (JMJD2E); Lysine-specific demethylase 4E (Homo sapiens), B2RXH2; JMJD2E catalytic domain, FDH-coupled NADH fluorescence (FDH is formaldehyde dehydrogenase); Potency, µM (series often up to 57.1 µM), actives largely listed as inhibitors; 230,000 tested, 1.6% active; AID 2147, 2009; active = well fitted inhibition curve with a large enough effect, not every such curve was filed as active; inconclusive = small, poorly fitted or top-dose-only effect, or another doubt; inactive = no such curve, though single readings can be large or run the other way; note: nearly all actives have a fitted effect of over 50% in size
JMJD2A Tudor inh = qHTS Assay for Inhibitors of JMJD2A-Tudor Domain | 390,000 tested, 4.4% active | AlphaScreen JMJD2A-Tudor / H3K4me3 peptide binding | AID 504339, 2011 | Potency, µM (doses to about 114 µM), actives largely listed as inhibitors; note: nearly all actives have a fitted effect of over 50% in size
PI5P4Ka inh = qHTS for Inhibitors of phosphatidylinositol 5-phosphate 4-kinase (PI5P4K) | Phosphatidylinositol 5-phosphate 4-kinase type-2 alpha (Homo sapiens), P48426 | PI5P4Kalpha enzyme, ADP-Glo luminescence, 60 min; stronger effect = lower value | max response, % | 330,000 tested, 1.2% active | AID 652105, 2013; active = max response of -50% or lower; inconclusive = between -30% and -50%; inactive = -30% or higher; note: value at the top dose of about 77 µM
Target sequence (P48426 whole entry, looked up): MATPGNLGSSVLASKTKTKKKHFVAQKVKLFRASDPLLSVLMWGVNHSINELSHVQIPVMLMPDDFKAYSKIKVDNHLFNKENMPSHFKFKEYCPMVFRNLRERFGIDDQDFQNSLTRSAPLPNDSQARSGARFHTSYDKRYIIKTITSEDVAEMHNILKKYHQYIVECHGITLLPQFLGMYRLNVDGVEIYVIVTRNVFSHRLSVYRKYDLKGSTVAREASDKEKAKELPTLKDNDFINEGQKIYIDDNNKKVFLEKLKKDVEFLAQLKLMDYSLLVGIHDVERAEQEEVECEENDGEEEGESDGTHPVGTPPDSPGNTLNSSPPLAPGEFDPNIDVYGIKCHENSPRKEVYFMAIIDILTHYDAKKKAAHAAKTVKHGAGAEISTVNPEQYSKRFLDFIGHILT
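Human PI5P4Kalpha with substrate in 0.038 M HEPES pH 7.4, 0.28 mM EGTA, 0.1% CHAPS, 5% DMSO; reaction started with 5 microM ATP (final), 60 min at room temperature. ADP formed read by ADP-Glo luminescence.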
L3MBTL1 inh = qHTS Assay for the Inhibitors of L3MBTL1; Potency, µM (highest dose often 57.1 µM), most hits filed as inhibitors; Lethal(3)malignant brain tumor-like protein 1 (Homo sapiens), Q9Y468; 230,000 tested, 0.66% active; AlphaScreen L3MBTL1–H3K9me1 peptide binding; note: nearly all actives have a fitted effect of over 60% in size
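L3MBTL1 (50 nM) pre-complexed 30 min with biotinylated H3(1-15)K9me1 peptide (75 nM), then compounds added for 30 min at room temperature; AlphaScreen streptavidin donor/nickel chelate acceptor beads (10 ug/mL final) read after 30 min dark incubation.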
BAZ2B block = qHTS Assay for Inhibitors of BAZ2B | AlphaScreen BAZ2B-H3K14Ac peptide displacement | Potency, µM (highest dose often 114 µM), actives largely listed as inhibitors | 360,000 tested, 4.4% active | AID 504333, 2011; note: nearly all actives have a fitted effect of over 60% in size
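Compounds, titrated to a top concentration of 110 uM, were incubated 30 min at room temperature with preformed BAZ2B/acetyl-K14 H3 peptide complex (50 nM each). Proximity signal was measured by AlphaScreen after 20 min with beads.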
HP1b chromo inh = HTS for Inhibitors of HP1-beta Chromodomain Interactions with Methylated Histone Tails. Potency, µM (highest dose often 114 µM), hits mostly inhibitors. AlphaScreen HP1-beta / biotin-H3K9me3 peptide binding. Chromobox protein homolog 1 (Homo sapiens), P83916. AID 540317, 2011. 390,000 tested, 0.56% active; note: nearly all actives have a fitted effect of over 70% in size
Target sequence (P83916 whole entry, looked up): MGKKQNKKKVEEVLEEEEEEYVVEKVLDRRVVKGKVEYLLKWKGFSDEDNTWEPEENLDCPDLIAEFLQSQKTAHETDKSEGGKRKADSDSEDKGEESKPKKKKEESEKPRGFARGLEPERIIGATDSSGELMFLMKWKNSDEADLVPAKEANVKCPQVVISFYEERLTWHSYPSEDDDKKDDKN
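Compound inhibition of the preformed complex between 50 nM HP1-beta and 50 nM biotinylated H3K9me3 peptide was read by AlphaScreen. Buffer was PBS pH 7.4 with 0.01% Tween-20. Incubations ran 30 min at room temperature, with 10 ug/mL donor/acceptor beads.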
Numbers stand for hits; 0 = inactive; ? = inconclusive; - = no result given; [ ] = dose if it differs, or a comment. The list is not random: actives were taken first. Their share in the collection is about 5.7%. Unless noted, calls come from the whole dose curve; as a rule, active = well fitted inhibition curve with a large enough effect; inconclusive = small, poorly fitted or top-dose-only effect; inactive = no such curve, though single readings can be large or run the other way.

SMILES	JMJD2E inh	JMJD2A Tudor inh	PI5P4Ka inh	L3MBTL1 inh	BAZ2B block	HP1b chromo inh
O=C(CCC1N=C2c3ccccc3N=C(SCc3ccc(Cl)cc3)N2C1=O)NC1CCCCC1 (configuration not stated)	-	0	-	-	0	0
O=C1NC(c2ccccc2Cl)Nc2ccccc21 (configuration not stated)	?	0	0	0	0	0
O=C(NCc1cccc(CNC(=O)C(=O)NCc2ccco2)c1)C(=O)NCc1ccco1	0	?	-53	0	?	0
O=C(N/N=C/c1cc(Cl)cc([N+](=O)[O-])c1O)c1ccc2c(c1)OCO2	-	79.4µM	0	0	35.5µM	0
COc1cccc(Cn2c(=O)n(CC3CCC(C(=O)N4CCOCC4)CC3)c(=O)c3sccc32)c1 (configuration not stated)	-	0	-	-	0	0
Cc1nn(CC(=O)NCc2cccc(F)c2)c(=O)c2cccn12	-	56.2µM	0	-	0	?
CCN(CC)c1ccc(C=Nc2ccc(N(C)C)cc2)c(O)c1	0	56µM	0	-	32µM	?
COC(=O)C1=C(C)N(Cc2ccccc2)C(=NCC(C)C)N[C@H]1c1cccc(C(F)(F)F)c1	-	35µM	0	0	-	0
Cc1nc2scc(-c3ccccc3)c2c(=O)n1N=C1C=CC(=O)C=C1	0	3.16µM	-101.4	0	0	8.91µM
COc1cc(CN2C(=O)C(CCc3ccccc3)ON=C2c2cnccn2)cc(OC)c1 (configuration not stated)	-	-	0	-	-	-
CCOC(=O)c1ccc2c(c1)nc(SC/C(O)=C(\C#N)c1nc3ccccc3[nH]1)n2CC	0	0	0	0	0	0
Cc1ccc(CCNC(=O)c2cc3ccccn3n2)cc1	-	0	-	-	0	0
Cc1cc(C(=O)N/N=C/c2c(CO)cnc(C)c2O)c2ccccc2n1	-	50µM	0	-	25µM	0
CC(=O)NC1=NN(C(C)=O)C(c2ccccc2)S1 (configuration not stated)	0	11µM	?	0	0	0
S=c1[nH]nc(C2CCCCC2)n1/N=C/c1ccccc1	-	56µM	0	-	0	0
Cc1cc(CN2CCCC(C(=O)Nc3cccc(-n4cccn4)c3)C2)cc(C)c1O (configuration not stated)	-	0	0	-	0	0
Cc1cccc(C(=O)Oc2c(Br)cc(Br)cc2/C=N/NC(=O)c2ccncc2)c1	-	0	0	-	0	0
Cc1nn(C(C)C(=O)Nc2cccc(F)c2)c(=O)c2c1sc1ccccc12 (configuration not stated)	-	0	-	-	0	0
O=S(=O)(c1cccc(-c2n[nH]c(=S)n2Cc2ccccc2)c1)N1CCOCC1	0	20µM	0	0	0	0
CCC1C(=O)CC2CCN3C(=O)CCC1C23 (configuration not stated)	-	0	-	-	-	0
Nc1ccc2nc(SCc3ccccc3F)sc2c1	0	25µM	0	-	?	?
Cc1cc(C)nc(NNC2=CC(=[N+]3CCCC3)CCC2)n1	0	3.2µM	0	-	0	?
CCn1c(NCc2cccc(Cl)c2)nc2ccccc21	-	0	-	-	0	0
Cc1ccsc1C1NC(=O)c2c(sc3c2CCCC3)N1 (configuration not stated)	?	?	-68	0	0	0
CNC(=S)N/N=C/c1ccc(-c2ccc(C(=O)O)cc2)o1	?	0[11.4 µM]	-62	?	?	?
SMILES	JMJD2E inh	JMJD2A Tudor inh	PI5P4Ka inh	L3MBTL1 inh	BAZ2B block	HP1b chromo inh
O=C(N/N=C/c1ccc([N+](=O)[O-])o1)C1CC1	0	?	0	?	50µM	0
C=C(C)C(=O)Nc1cccc(C2=NOC3(C2)C[C@@H](C(N)=O)N(C(=O)CC(c2ccccc2)c2ccccc2)C3)c1 (some centres not stated)	0	20µM	?	-	13µM	20µM
COc1ccc(S(=O)(=O)c2c(N)n(Cc3ccco3)c3nc4ccccc4nc23)cc1	?	0	-88.8	28.2µM	0	0
C=CCn1c(CNC(=O)c2cccs2)nnc1SCC(=O)c1ccc(Br)cc1	0	0	-	0	0	0
Cc1cc(Nc2cc(Cl)ccc2C)n2nc(-c3ccccc3)nc2n1	-	0	-	-	0	0
CN(C)c1ccc(C(=O)/C=C/c2ccco2)cc1	?	0	?	0	50.1µM	0
C=CCOC(=O)C1(C(NC(=O)OC)c2ccccc2)C(=O)Cc2ccccc21 (configuration not stated)	0	-	-	-	-	-
CC1=CC(=NOC(=O)/C=C/c2ccccc2)C=C(C)C1=O	0	0	0	0	13µM	0
S=c1[nH]cc(-c2ccc(Cl)cc2)n1Cc1ccccc1	0	0[11.4 µM]	0	0	0	0
O=C(N/N=C/c1ccc([N+](=O)[O-])cc1)c1cccc(N2CCCC2=O)c1	-	0	0	-	79.4µM	0
O=C(CSc1nc(=O)n(Cc2ccco2)c2c1CCC2)Nc1ccccc1C(F)(F)F	-	0	-	-	0	0
O=c1ccc(/C=C/c2ccccc2)nn1Cc1ccc(F)cc1	?	0	0	0	0	0
CCCC[n+]1c(C)sc2cc(OC)ccc21	0	16µM	0	0	0	0
CC(C)NC(=O)N(C)C[C@H]1Oc2ccc(NS(=O)(=O)c3cn(C)cn3)cc2C(=O)N([C@H](C)CO)C[C@@H]1C	-	39.8µM	0	0	-	0
CN(C)c1ccc(/C=C/C(=O)c2cc(Cl)ccc2O)cc1	0	13µM	0	32µM	6.3µM	?
CCOc1ccccc1NC(C)C(=O)NC(=O)NC1CCCCC1 (configuration not stated)	-	?	0	0	0	0
CCCCNc1c(-c2cccc(-c3ccc(OC)cc3)c2)nc2ccc(C)cn12	-	25µM	0	0	45µM	0
C=CCn1c(-c2ccco2)n[nH]c1=S	?	10µM	0	0	0	0
Fc1ccc(CN2CCSCC2)cc1F	-	4µM	0	0	?	?
O=c1c(/C=N/OCc2ccc(Cl)cc2Cl)c[nH]n1-c1cccc(Cl)n1	?	0	0	0	0	0
Clc1cccc(/C=N/Nc2ncnc3ccccc23)c1	0	?	0	0	35.5µM	0
COc1cccc(/C=N/n2c(-c3cc(C)[nH]n3)n[nH]c2=S)c1	0	3.2µM	0	0	0	?
CCSc1nnc2c(n1)OC(c1ccc(OC)cc1OC)N(C(C)=O)c1ccccc1-2 (configuration not stated)	-	0	-	-	0	0
CCCCN(C)C(=O)c1ccc2c(c1)N(Cc1ccc(F)cc1)C(=O)c1ccccc1S2(=O)=O	-	0	-	-	0	0
COC(=O)CCCC1=CC2=C(c3ccccc3)C(=O)C(C)(OC(=O)C3CCCC3)C(=O)C2=CN1CCCOC(C)C (configuration not stated)	3.5µM	-	-	-	-	-
